# Assay outcomes from PubChem.
# WRN inhibitor – qHTS for Inhibitors of WRN Helicase; WRN helicase unwinding, fluorescent forked duplex, kinetic; Potency, µM (highest dose often 114 µM), without a hit: top-dose activity change, negative = inhibition, actives largely listed as inhibitors; 360,000 tested, 0.46% active; AID 651768, 2012; further: potency means the concentration at half of the fitted maximal effect; on the % scale 0 is the no-effect control and ±100 the full control effect; nearly all actives have a fitted effect of over 55% in size
#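 Kinetic fluorescence helicase assay: unwinding of a quenched forked DNA duplex (100 nM final) with 2 mM ATP final raises red fluorescence (525/598 nm). Compounds sat 15 min at room temperature with 20 nM WRN beforehand.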
# Pol kappa inh-1 – qHTS for Inhibitors of Polymerase Kappa; purified Pol kappa, fluorescent DNA synthesis assay, 10 min; Potency, µM (doses to about 107 µM), without a hit: at the highest dose activity, negative = inhibition, most hits filed as inhibitors; 400,000 tested, 0.53% active; AID 588579, 2011; further: potency means the concentration at half of the fitted maximal effect; on the % scale 0 is the no-effect control and ±100 the full control effect
# Target sequence (Q9UBT6 whole entry, looked up): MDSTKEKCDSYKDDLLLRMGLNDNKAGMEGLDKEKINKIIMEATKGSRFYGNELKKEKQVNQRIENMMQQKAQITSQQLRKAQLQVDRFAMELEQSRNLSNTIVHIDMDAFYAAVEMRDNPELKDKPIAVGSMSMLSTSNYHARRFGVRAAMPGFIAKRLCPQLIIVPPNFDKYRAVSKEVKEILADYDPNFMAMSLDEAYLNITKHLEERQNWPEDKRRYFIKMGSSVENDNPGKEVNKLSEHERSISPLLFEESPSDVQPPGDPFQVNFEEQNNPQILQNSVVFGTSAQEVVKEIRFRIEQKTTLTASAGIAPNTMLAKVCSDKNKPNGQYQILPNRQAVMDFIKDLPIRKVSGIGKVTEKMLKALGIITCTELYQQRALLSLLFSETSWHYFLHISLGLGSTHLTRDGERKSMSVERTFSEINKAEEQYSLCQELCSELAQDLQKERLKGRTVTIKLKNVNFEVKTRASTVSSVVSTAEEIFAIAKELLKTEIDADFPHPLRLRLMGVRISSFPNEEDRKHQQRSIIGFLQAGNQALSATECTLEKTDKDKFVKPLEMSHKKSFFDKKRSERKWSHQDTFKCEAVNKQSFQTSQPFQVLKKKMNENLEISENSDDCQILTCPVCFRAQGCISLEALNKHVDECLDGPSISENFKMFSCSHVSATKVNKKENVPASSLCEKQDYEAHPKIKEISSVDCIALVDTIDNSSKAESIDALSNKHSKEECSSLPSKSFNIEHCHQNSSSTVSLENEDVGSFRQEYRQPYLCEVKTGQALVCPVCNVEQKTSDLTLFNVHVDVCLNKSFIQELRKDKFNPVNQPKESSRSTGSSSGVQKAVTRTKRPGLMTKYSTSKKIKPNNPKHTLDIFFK
#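 Kinetic fluorescence readout at 0 and 10 min followed reaction start with substrate at 50 nM final. Beforehand, enzyme (10 nM Pol kappa) stood 15 min with compound at room temperature; buffer-only wells were negative controls.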
# POLB inh – qHTS Assay for Inhibitors of DNA Polymerase Beta; 340,000 tested, 1.3% active; Pol beta primer extension/strand displacement, fluorescence kinetic; Potency, µM (series often up to 114 µM), without a hit: top-dose activity change, negative = inhibition, hits mostly inhibitors; P06746; further: potency means the concentration at half of the fitted maximal effect; on the % scale 0 is the no-effect control and ±100 the full control effect
#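 Homogeneous kinetic assay of primer extension and strand displacement by 10 nM Pol beta, preincubated 15 min at room temperature with compound before 50 nM substrate (final) was added. Read at 0 and 10 min; four-parameter Hill fit.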
# FEN1 inh-1 – qHTS Assay for the Inhibitors of Human Flap endonuclease 1 (FEN1) | Recombinant FEN1 flap cleavage, fluorescence, 15 min | AID 588795, 2011 | 390,000 tested, 0.35% active | Potency, µM (series often up to 114 µM), for the others: at the highest dose activity change, negative = inhibition, hits mostly inhibitors; further: potency means the concentration at half of the fitted maximal effect; on the % scale 0 is the no-effect control and ±100 the full control effect; nearly all actives have a fitted effect of over 65% in size
#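 Quantitative HTS format: each compound was titrated, incubated with 10 nM nuclease for 15 min at room temperature, then challenged with flap substrate at 50 nM final. Signal change over 15 min gave concentration–effect curves.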
# POLI inh – qHTS for Inhibitors of Polymerase Iota; DNA polymerase iota (Homo sapiens), Q9UNA4; Pol iota fluorescent replication assay, 10 min; Potency, µM (doses to about 115 µM), inactives show top-dose activity, negative = inhibition, hits mostly inhibitors; 390,000 tested, 1% active; AID 588590, 2011; further: potency means the concentration at half of the fitted maximal effect
#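 Fluorescent replication assay read twice, at 0 min and 10 min after adding 50 nM (final) substrate. Enzyme (10 nM) and compounds were first incubated 15 min at room temperature; enzyme-free buffer wells were negative controls.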
# Pol eta inh-1 – qHTS for Inhibitors of Polymerase Eta | 390,000 tested, 1.2% active | Potency, µM (doses to about 114 µM), for inactives: top-dose activity change, negative = inhibition, most hits filed as inhibitors | DNA polymerase eta (Homo sapiens), Q9Y253 | recombinant Pol eta, fluorescent DNA replication assay | AID 588591, 2011; further: potency means the concentration at half of the fitted maximal effect; on the % scale 0 is the no-effect control and ±100 the full control effect
#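 Pol eta (10 nM) was preincubated with compounds for 15 min at room temperature, after which fluorescent replication substrate (50 nM final) was added to start the reaction. Fluorescence was read kinetically at 0 and 10 min.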
# BAZ2B confirm – qHTS Assay for Inhibitors of BAZ2B: Hit Validation; shares compounds with Pol kappa inh-1; AlphaScreen BAZ2B / biotin-H3K14Ac peptide displacement; Potency, µM, actives largely listed as inhibitors; 25 tested, 100% active; calls by dose curve
# AlphaScreen ctr – qHTS Assay for Inhibitors of BAZ2B: Hit Validation in AlphaScreen Counterscreen | shares compounds with Pol kappa inh-1 | AlphaScreen biotin-His6 peptide bead counterscreen, signal decrease | Potency, µM (titrated, usually from 57.1 µM), for inactives: at the highest dose activity change, negative = inhibition, actives largely listed as inhibitors | 25 tested, under 10 active;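 active means clear concentration-dependent signal drop in the bead assay lacking the target, so a primary-screen artifact; inconclusive means weak, partial or single-dose response; inactive means no response, so a real primary hit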
# PGK validate – qHTS for inhibitors of Phosphogylcerate Kinase: Hit Validation Screen | TbPGK coupled GAPDH assay, Kinase-Glo luminescence | Potency, µM (doses to about 57.5 µM), for inactives: at the highest dose activity change, negative = inhibition, hits mostly inhibitors | shares compounds with Pol kappa inh-1 | AID 686980, 2013 | 500 tested, 79% active; further: potency means the concentration at half of the fitted maximal effect; on the % scale 0 is the no-effect control and ±100 the full control effect; nearly all actives have a fitted effect of over 65% in size
# POLI cherry-pick – qHTS for Inhibitors of Polymerase Iota: Confirmatory Assay for Cherry-picked Compounds; shares compounds with Pol kappa inh-1; Pol iota primer extension, TAMRA/BHQ fluorescence; Potency, µM, usual class: inhibitors; 1,500 tested, 77% active; AID 720496, 2013; further: potency means the concentration at half of the fitted maximal effect
# GALK confirm – Confirmation Assay for Inhibitors of Human Galactokinase (GALK); 150 tested, 70% active; AID 2015, 2009; Potency, µM (highest dose often 115 µM), inactives show top-dose activity, negative = inhibition, actives largely listed as inhibitors; purified GALK, Kinase-Glo ATP depletion luminescence; shares compounds with Pol eta inh-1
# Redox cycling – Confirmatory Assay for Inhibitors of Human Galactokinase (GALK): Phenol-HRP redox assay counterscreen | shares compounds with Pol eta inh-1 | Phenol red-HRP H2O2 redox cycling, absorbance 600 nm | Potency, µM (top dose mostly 115 µM), inactives show at the top dose activity change, negative = H2O2 signal, usual class: inhibitors | 150 tested, 40% active | AID 2035, 2009
# HEK293 viability – Secondary Assay for Inhibitors of Human Galactokinase (GALK): HEK-293 Cell Viability Assay; shares compounds with Pol eta inh-1; HEK-293 viability, ATP luminescence (CellTiter-Glo), 24/48 h; Potency, µM (top dose mostly 46.1 µM), for the others: at the highest dose activity change, negative = cytotoxicity, usual class: inhibitors; 170 tested, 10% active; AID 2547, 2010; further: potency means the concentration at half of the fitted maximal effect; on the % scale 0 is the no-effect control and ±100 the full control effect
# Pol kappa inh-2 – qHTS for Inhibitors of Polymerase Kappa: Confirmatory Assay for Cherry-picked Compounds. shares compounds with Pol eta inh-1. purified Pol-kappa, fluorescent strand-displacement substrate. Potency, µM, hits mostly inhibitors. 920 tested, 76% active; further: potency means the concentration at half of the fitted maximal effect
# Pol eta inh-2 – qHTS for Inhibitors of Polymerase Eta: Confirmatory Assay for Cherry-picked Compounds | shares compounds with Pol eta inh-1 | Pol eta primer extension, TAMRA/BHQ fluorescence, 10 min | Potency, µM, usual class: inhibitors | 2,600 tested, 64% active; further: potency means the concentration at half of the fitted maximal effect
# FEN1 inh-2 – qHTS Assay for the Inhibitors of FEN1: Confirmatory Assay for Cherry-picked Compounds. shares compounds with FEN1 inh-1. FEN1 flap cleavage, TAMRA/BHQ2 fluorogenic DNA substrate. Potency, µM, actives largely listed as inhibitors. 880 tested, 79% active; further: potency means the concentration at half of the fitted maximal effect; nearly all actives have a fitted effect of over 60% in size
# * = called active by the depositor; u = inconclusive; x = no result shown; [ ] = remark or other dose. The list is not random: actives were taken first. Their share in the collection is about 2.4%. Unless noted, the call rests on the fitted dose curve; in most records, active means well fitted curve in the direction sought with a large enough effect; inconclusive means small, poorly fitted or top-dose-only effect, or another doubt; inactive means no such curve, though single readings can be large; an effect the other way counts as inactive or inconclusive.
SMILES,WRN inhibitor,Pol kappa inh-1,POLB inh,FEN1 inh-1,POLI inh,Pol eta inh-1,POLI cherry-pick,Pol eta inh-2,others
O=C1NC(=O)N(c2cccc(Cl)c2)C(=O)/C1=C\c1ccc(Sc2nc3ccccc3[nH]2)o1,89µM*,22µM*,32µM*,45µM*,u,18µM*,75*,27*,FEN1 inh-2=u
CNCC/C=C/c1cccnc1,x,5%[19.4 µM],x,x,x,x,x,x,
Cc1cc(/C=C2\C(=O)NC(=O)N(c3ccc(Br)cc3)C2=O)c(C)n1C,2%,-16%,-24%,-7%,u,-15%,x,x,
COC(=O)c1nc(-c2ccc3c(n2)C(=O)C(N)=C(OC)C3=O)c(N)c(-c2ccc(OC)c(OC)c2O)c1C,u,u,u,16µM*,8.9µM*,10µM*,47*,u,GALK confirm=5.3µM*;Redox cycling=6.7µM*;HEK293 viability=-4%;FEN1 inh-2=38*
O=C1NC(=O)N(Cc2ccc(F)cc2)C(=O)/C1=C\c1ccc(N2CCCC2)cc1,u,u,35µM*,u,14µM*,32µM*,67*,60*,
O=C(O)Cc1ccc(-n2cccc2)cc1,40µM*,45µM*,4.5µM*,u,13µM*,3.5µM*,12*,7.6*,BAZ2B confirm=25*;AlphaScreen ctr=u
Cc1cc(/C=C2\C(=O)NC(=O)N(c3cccc(F)c3)C2=O)c(C)n1-c1cc(C(=O)O)cc(C(=O)O)c1,u,50µM*,22µM*,u,16µM*,10µM*,u,21*,
COc1ccc(-n2nc(C(=O)NCC(=O)N3CCC4(CC3)OCCO4)c3ccccc3c2=O)cc1,-5%,1%,52%,1%,122%,10%,x,x,
COC(=O)C1=C(c2cccc3c2S(=O)(=O)c2ccccc2-3)C[C@@H]2CC[C@H]1N2C(=O)N1CCOCC1,3%,12%,x,2%,27%,-12%,x,x,
CC(C)CS(=O)(=O)C1=NN2C(=N)/C(=C\c3ccc(OC(=O)c4ccco4)cc3)C(=O)N=C2S1,u,u,45µM*,-9%,14µM*,20µM*,75*,24*,FEN1 inh-2=u
CC(OC(=O)c1cn(C)c2ccccc12)C(=O)N1CCCC1 (centres undefined),-11%,-15%,x,-3%,-1%,-6%,x,x,
CN(C)c1ccc(/C=C2/C(=O)NC(=O)N(Cc3ccco3)C2=O)cc1,50µM*,35µM*,u,-29%,16µM*,6.3µM*,67*,38*,Pol kappa inh-2=30*
Cc1cc(/C=C2\C(=O)NC(=O)N(c3ccc(Cl)cc3)C2=O)c(C)n1-c1cccc(C(=O)O)c1,u,-96%,u,u,18µM*,20µM*,60*,6.7*,Pol kappa inh-2=17*
O=C(Oc1ccc(N2C(=O)C3C4CCC(C4)C3C2=O)cc1)c1ccco1 (centres undefined),-1%,-2%,3%,17%,22%,-2%,x,x,
CC[n+]1c(/C=C/C=C/c2ccc(N(C)C)cc2)sc2ccccc21,56µM*,-32%,-1%,50µM*,76%,u,x,x,PGK validate=u;FEN1 inh-2=38*
Cc1ccc(NS(=O)(=O)c2ccc(Cl)c(N=Nc3c(O)[nH]c(=O)[nH]c3=O)c2)cc1Cl,-11%[11.6 µM],-3%,x,45µM*,u,22µM*,x,x,Pol kappa inh-2=60*
CSc1nc(Cl)c(Br)c(N2CC2)n1,-8%,-3%,x,1%,u,-13%,x,x,
NP(=O)(OCC(F)(F)F)Oc1ccc(Cl)cc1 (centres undefined),-17%,-11%,3%,-1%,19%,-4%,x,x,
